Measured values: PubChem BioAssay AID504333 (National Center for Advancing Translational Sciences (NCATS), 2011)
The campaign covered roughly 360,000 compounds. About 16,000 (4.4%) were called active. Roughly 9% stayed inconclusive and do not appear here. The sample holds actives, similar compounds and a random draw of the others, so the mix is not that of the screen. Values without a mark were called inactive. Calls follow the shape of the dose curve; as a rule, active = well fitted inhibition curve with a large enough effect; inconclusive = small, poorly fitted or top-dose-only effect; inactive = no such curve, though single readings can be large or run the other way.

What follows are molecules tested against Bromodomain adjacent to zinc finger domain protein 2B (Homo sapiens) (UniProt Q9UIF8) (assay: qHTS Assay for Inhibitors of BAZ2B). Settings: AlphaScreen BAZ2B-H3K14Ac peptide displacement; series mostly up to 114 µM; activity change, negative = inhibition: at the top concentration.
Sequence of Bromodomain adjacent to zinc finger domain protein 2B (Homo sapiens) (Q9UIF8 whole entry, looked up, the tested form may be a part): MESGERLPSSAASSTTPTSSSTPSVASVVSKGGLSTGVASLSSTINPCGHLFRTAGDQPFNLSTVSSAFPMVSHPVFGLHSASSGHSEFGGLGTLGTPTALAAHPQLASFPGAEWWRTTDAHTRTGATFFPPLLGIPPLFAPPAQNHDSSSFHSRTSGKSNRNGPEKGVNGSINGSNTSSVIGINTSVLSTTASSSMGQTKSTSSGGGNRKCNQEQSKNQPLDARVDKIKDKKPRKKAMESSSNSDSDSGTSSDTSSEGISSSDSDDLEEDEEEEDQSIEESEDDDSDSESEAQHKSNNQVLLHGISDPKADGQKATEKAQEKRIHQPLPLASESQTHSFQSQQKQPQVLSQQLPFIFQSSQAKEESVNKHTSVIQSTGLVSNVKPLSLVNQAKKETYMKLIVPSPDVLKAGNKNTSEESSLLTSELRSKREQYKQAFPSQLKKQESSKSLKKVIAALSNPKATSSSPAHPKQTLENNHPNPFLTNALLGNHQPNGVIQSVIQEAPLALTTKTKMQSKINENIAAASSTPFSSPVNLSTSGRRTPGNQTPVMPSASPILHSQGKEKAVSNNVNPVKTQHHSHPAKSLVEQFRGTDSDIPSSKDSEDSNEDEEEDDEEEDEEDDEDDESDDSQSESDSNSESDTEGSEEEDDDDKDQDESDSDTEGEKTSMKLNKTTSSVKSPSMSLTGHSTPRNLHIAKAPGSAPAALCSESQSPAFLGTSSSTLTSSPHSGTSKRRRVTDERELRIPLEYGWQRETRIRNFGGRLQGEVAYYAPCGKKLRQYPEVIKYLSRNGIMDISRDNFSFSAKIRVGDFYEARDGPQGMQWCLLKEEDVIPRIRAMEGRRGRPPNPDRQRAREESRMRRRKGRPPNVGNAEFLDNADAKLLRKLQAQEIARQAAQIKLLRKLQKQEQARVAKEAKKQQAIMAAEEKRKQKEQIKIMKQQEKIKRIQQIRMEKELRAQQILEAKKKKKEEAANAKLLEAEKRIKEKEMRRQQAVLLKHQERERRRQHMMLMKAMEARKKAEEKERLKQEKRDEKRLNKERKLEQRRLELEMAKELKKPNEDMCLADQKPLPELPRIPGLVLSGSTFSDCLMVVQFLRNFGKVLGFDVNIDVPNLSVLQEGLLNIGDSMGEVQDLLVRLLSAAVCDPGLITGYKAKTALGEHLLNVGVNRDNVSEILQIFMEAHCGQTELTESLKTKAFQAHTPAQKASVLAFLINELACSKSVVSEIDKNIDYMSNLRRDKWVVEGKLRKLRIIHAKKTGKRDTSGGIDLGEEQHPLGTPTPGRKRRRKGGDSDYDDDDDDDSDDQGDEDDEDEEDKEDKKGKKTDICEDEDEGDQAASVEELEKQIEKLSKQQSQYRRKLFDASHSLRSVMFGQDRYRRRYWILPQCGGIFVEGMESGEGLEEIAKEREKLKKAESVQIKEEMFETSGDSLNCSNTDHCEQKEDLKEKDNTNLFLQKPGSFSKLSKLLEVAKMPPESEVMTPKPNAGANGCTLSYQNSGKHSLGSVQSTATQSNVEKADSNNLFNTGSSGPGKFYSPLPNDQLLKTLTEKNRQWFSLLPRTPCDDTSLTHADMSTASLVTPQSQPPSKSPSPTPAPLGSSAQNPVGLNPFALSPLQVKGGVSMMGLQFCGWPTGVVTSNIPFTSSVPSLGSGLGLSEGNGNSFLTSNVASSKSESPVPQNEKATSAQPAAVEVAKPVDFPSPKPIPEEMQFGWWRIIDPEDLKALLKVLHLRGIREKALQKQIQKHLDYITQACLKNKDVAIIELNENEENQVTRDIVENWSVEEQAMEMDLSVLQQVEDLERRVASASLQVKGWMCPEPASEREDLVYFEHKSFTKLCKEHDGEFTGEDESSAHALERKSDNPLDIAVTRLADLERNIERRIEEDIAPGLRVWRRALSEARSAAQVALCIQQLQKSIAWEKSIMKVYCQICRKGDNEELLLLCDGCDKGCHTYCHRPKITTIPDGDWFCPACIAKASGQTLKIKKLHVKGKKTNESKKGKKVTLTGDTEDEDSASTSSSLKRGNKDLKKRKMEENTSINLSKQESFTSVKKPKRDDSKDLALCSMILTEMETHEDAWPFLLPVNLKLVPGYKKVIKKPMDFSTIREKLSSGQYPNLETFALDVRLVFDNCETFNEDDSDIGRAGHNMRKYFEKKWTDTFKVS
Source text: BAZ2B (bromodomain adjacent to zinc finger domain, 2B) belongs to a family of ubiquitously expressed bromodomain containing proteins, which biological function has not yet been elucidated. […] The interaction of BAZ2B with ISWI mediated by the BAZ1 motif has recently been described. […] The protocol is based on the AlphaScreen (PerkinElmer) displacement assay developed by NCGC [5], but uses the peptide ligand Biot-H3K14Ac, a high affinity binding partner for BAZ2B, in an AlphaScreen format. Although AlphaScreen has significant advantages with its utility in a variety of epigenetic target assays, the primary screening data provided in this deposition should be used with caution due to the prevalence of screening artifacts. The top compound concentration tested was 110uM in this assay, which increases number of actives and potential artifacts. An AlphaScreen counterscreen is highly recommended to be run against any putative actives to eliminate non-specific artifacts. Alternatively, one can use other AlphaScreen assays in PubChem to filter out promiscuous hits. Eberharter, A. et al. ACF1 improves the effectiveness of nucleosome mobilization by ISWI through PHD-histone contacts. The EMBO journal 23, 4029-4039. 2004. PMID: 15457208 [2] Jones, M.H. et al. A novel family of bromodomain genes. Genomics 63, 40-45. 2000. PMID: 10662543 [3] Yasgar, et al. Compound Management for Quantitative High-Throughput Screening. JALA. 2008 Apr;13(2):79-89. PMID: 18496600 [4] Inglese, et al. Quantitative high-throughput screening: a titration-based approach that efficiently identifies biological activities in large chemical libraries. Proc Natl Acad Sci. 1;103(31):11473-8. 2006. PMID: 16864780 [5] Quinn et al. A chemiluminescence-based method for identification of histone lysine methyltransferase inhibitors. Mol Biosyst 6(5): 782-8. 2010. PMID: 20567762 [6] Baell,Holloway. New substructure filters for removal of pan assay interference compounds (PAINS) from screening libraries and for their exclusion in bioassays. J Med Chem. 53(7):2719-40. 2010. PMID: 20131845 NIH Molecular Libraries Probe Production Network [MLPCN] NIH Chemical Genomics Center [NCGC] Structural Genomics Consortium (SGC) NIH Grant: 5U54 MH084681-02
To each well of a 1,536w plate, 2ul of BAZ2B protein (final 50nM) and 1ul biotinylated histone peptide acetylated at Lys14 [b-H3(5-23)K14Ac] (final 50nM) were added in 1x PBS buffer, pH 7.4, containing 0.01% Tween-20, using a nanoliter dispenser. Formation of a protein-peptide complex proceeded at room temperature for 30 min. A Kalypsys pin-tool was employed to transfer 23 nL of library compound solution in DMSO to each well. Following a 30 min incubation of the protein-peptide complex with compounds at room temperature, a mixture of 40 ug/mL each streptavidin-coated donor and nickel chelate acceptor AlphaScreen beads (final 10 ug/mL) were added in a 1ul dispense for a final volume of 4ul. A brief centrifugation followed (1000rpm, 1 min) and were then incubated protected from the light for 20 min at room temperature. Plates were read on an EnVision multilabel plate reader using the 1,536 plate HTS AlphaScreen aperture (excitation time 80 ms, measurement time 240 ms).
% is scaled to controls: 0 for no effect and ±100 for the full control effect; potency is read from the fitted curve at half-maximal effect.
Also: nearly all actives have a fitted effect of over 60% in size.

Compound | Potency | activity change, negative = inhibition
COC(=O)C1=C(c2cccc(OCc3ccccc3)c2)C[C@@H]2CC[C@H]1N2C(=O)NCc1ccc(Br)cc1 |  | 2.73%
COc1ccc(C(=O)C2CN(C)CC2C(=O)c2ccc(OC)cc2)cc1 (centres undefined) |  | 2.95%
O=C(Cc1ccccc1)N1CCN(C2CCCCCC2)CC1 | 50.1 µM (active) | 
O=c1[nH]c(=O)n(Cc2ccccc2)c(O)c1/C=N/Nc1c(F)c(F)c(F)c(F)c1F |  | -2.27%
O=c1[nH]c(O)c(C=Nc2cc(F)cc(F)c2)c(=O)[nH]1 |  | 7.43%
Cn1cc(C(=O)OCC(=O)N2CCCC2)c2ccccc21 |  | -1.93%
CC(Cc1ccccc1)NCCC(c1ccccc1)c1ccccc1 (centres undefined) |  | 12.5%
O=C1NC(=O)N(c2ccccc2)C(=O)/C1=C/c1ccc([N+](=O)[O-])s1 | 35.5 µM (active) | 
COc1cccc(OC)c1C(=O)NC(=S)N1C[C@H]2C[C@H](C1)c1cccc(=O)n1C2 |  | -5.95%
C=CCN1C(=O)C2(C(C(=O)OCC)=C(N)Oc3c2c(=O)oc2ccccc32)c2ccccc21 (centres undefined) |  | 1.37%
COc1ccc(CN2CCN(c3ccccc3F)CC2)c(OC)c1 | 50.1 µM (active) | 
COc1cccc(C(=O)N2C[C@H]3C[C@@H](C2)c2cccc(=O)n2C3)c1 |  | -20.1%
COC(=O)C1=C(c2ccc(Cl)c(C(F)(F)F)c2)C[C@@H]2CC[C@H]1N2C(=O)NC1CC1 |  | 12.5%
Cc1cc(N2C(=O)C3CCCN3C2c2ccc(Cl)c(Cl)c2)no1 (centres undefined) |  | 8.95%
CCOc1cc(N2CCOCC2)c(OCC)cc1NC(=O)C1=NN(c2cccc(C)c2)C(=O)CC1 | 8.91 µM (active) | 
O=C(COc1ccc2ccccc2c1)N1CCN(Cc2ccncc2)CC1 |  | 53.5%
O=C(NC(=S)N1C[C@H]2C[C@H](C1)c1cccc(=O)n1C2)c1ccc(F)cc1 |  | -11.4%
CCCCCn1c(=O)c(C(=O)NCc2ccccc2)c(O)c2ccccc21 |  | 55.7%
CCC1(C)CC(CCNCc2ccc(N(C)C)cc2)(c2ccc(F)cc2)CCO1 (centres undefined) | 35.5 µM (active) | 
COC(=O)C1=C(c2ccc(F)cc2OCc2ccccc2)C[C@@H]2CC[C@H]1N2C(=O)NCc1ccc2[nH]ccc2c1 |  | -12.4%
Cc1ccccc1NC(=O)COC(=O)c1cc(C)n(C2CC2)c1C |  | -3.66%
COc1ccc2[nH]c3c(c2c1)CCN[C@H]3C | 44.7 µM (active) | 

Compound | Potency | activity change, negative = inhibition
C[C@@H]1CC[C@@]2(OC1)O[C@H]1C[C@H]3[C@@H]4CC=C5C[C@@H](O)[C@H](O)C[C@]5(C)C4CC[C@]3(C)[C@H]1[C@@H]2C (some centres undefined) |  | 19.8%
c1cc2c(cc1CCNC1CCCCCC1)OCO2 | 17.8 µM (active) | 
COC(=O)C1=C(c2ccc(Cl)c(C(F)(F)F)c2)C[C@@H]2CC[C@H]1N2C(=O)NC(C)C |  | 8.23%
CN(C)c1ccc(NC(=O)CN2C3CCCC2CC(NC(=O)c2ccccc2)C3)cc1 (centres undefined) | 70.8 µM (active) | 
C/C(CCc1c[nH]c2ccccc12)=N\O |  | -0.449%
O=C(COC(=O)c1ccccc1)Nc1ccccc1Sc1ccccc1 |  | 92.9%
O=c1[nH]c(CN2CC=C(c3ccccc3)CC2)nc2scc(-c3cccs3)c12 |  | -8.66%
COc1ccc(N2C(=O)/C(=C/c3ccco3)C(=O)NC2=S)cc1 | 3.55 µM (active) | 
COc1ccc(CNCCc2c[nH]c3ccccc23)cc1OC | 50.1 µM (active) | 
Cc1cc(=O)oc2c(C)c(OCC(=O)N3CCN(Cc4ccc5c(c4)OCO5)CC3)ccc12 |  | -18.4% [at 57.1 µM]
COc1ccccc1NC(=O)N1C[C@@H]2C[C@@H](C1)c1cccc(=O)n1C2 |  | 8.13%
COC(=O)C1=C(c2ccc3ccccc3c2)C[C@@H]2CC[C@H]1N2C(=O)NCCO |  | -6.21%
O=[N+]([O-])c1ccc(C2C3C(c4ccccc4)=NC4(CCCCC4)N32)cc1 (centres undefined) |  | -6.5%
c1cncc(CNCCc2c[nH]c3ccccc23)c1 |  | -22%
O=C(O)COc1ccccc1/C=C1\C(=O)NC(=O)N(CCC2=CCCCC2)C1=O |  | -19.3%
O=c1[nH]c(=O)n(CCc2ccc(F)cc2)c(O)c1/C=N/N1CCCCC1 |  | -2.13%
O=C(Cc1ccccc1[N+](=O)[O-])N1CCN(Cc2ccc3c(c2)OCO3)CC1 |  | -28.5%
COC(=O)C1=C(c2cccc(OCc3ccccc3)c2)C[C@@H]2CC[C@H]1N2C(=O)NNCc1ccccc1 |  | -1.25%
CCCCC(=O)N/N=C/c1c(O)n(-c2ccccc2)c(=O)[nH]c1=O | 50.1 µM (active) | 
CC1=CC(=Cc2sc3ccccc3[n+]2C)C=C(C)O1 |  | -25.3%
COC(=O)C1=C(c2c(C)noc2C)C[C@@H]2CC[C@H]1N2C(=O)NCc1ccc2c(c1)OCO2 |  | -0.66%
CN1C2C=C(N(C(=O)c3ccc(Cl)cc3)c3ccccc3)CC1CC2 (centres undefined) |  | -15.3%

Compound | Potency | activity change, negative = inhibition
CNC(=O)O/N=C(\N)Cc1csc2ccccc12 |  | -3.28%
Cc1c(C(=O)O)cccc1-n1c(C)cc(/C=C2\C(=O)NC(=O)N(c3ccc4c(c3)OCO4)C2=O)c1C | 56.2 µM (active) | 
CCC(=NCCc1ccccc1)c1c(O)n(C2CCCCC2)c(=O)[nH]c1=O |  | -21.4%
O=c1[nH]c(=O)n(-c2ccccc2)c(O)c1C=NC12CN3CN(CN(C3)C1)C2 |  | -7.16%
CCCCC(=O)N/N=C/c1c(O)n(CC)c(=S)n(CC)c1=O |  | 18.8%
CCOC(=O)c1c(C)c(C(=O)N2CCC3(CC2)OCCO3)c(C)n1CC |  | 9.98%
O=c1[nH]c(=O)n(CCc2ccccc2)c(O)c1/C=N/N1CCOCC1 |  | 1.1%
O=C1NC(=O)N(Cc2ccco2)C(=O)/C1=C\c1cccn1CCOc1ccccc1 | 28.2 µM (active) | 
CN1CCC(OC(=O)c2cccc(F)c2)CC1 |  | -1.04%
Cc1cccc(-n2c(O)c(C=NC34CN5CN(CN(C5)C3)C4)c(=O)[nH]c2=O)c1 |  | -4.42%
CN(C)CCN(CC1CCCN(Cc2ccccc2F)C1)C(=O)Cc1ccc(F)c(F)c1 (centres undefined) |  | 0.813%
O=C(Cn1c(=O)n(CC2CS2)c2ccccc21)N1CCCCC1 (centres undefined) |  | 8.82%
COc1ccc(C2N3CC(C)(C)CN23)cc1 (centres undefined) |  | -14.1%
COC(=O)C1=C(c2ccc(-c3ccccc3)c(F)c2)C[C@@H]2CC[C@H]1N2C(=O)NCc1ccc(F)cc1 |  | -1.72%
C=CCn1c(O)c(/C=N/N2CCOCC2)c(=O)[nH]c1=S |  | -10.9%
O=C1NC(=O)N(CCc2ccc(F)cc2)C(=O)/C1=C/C=C/c1ccccc1 |  | 7.59%
COc1ccc(N=Cc2c(O)n(C)c(=O)[nH]c2=O)cc1 |  | 0.618%
O=C(Cc1ccc(Cl)cc1)NCCN1CCN(C(=O)Cc2ccc(Cl)cc2)CC1 |  | 0.0403%
COCCNC(=O)CN1C2CCC1CC(O)(c1cccnc1)C2 (centres undefined) |  | -1.47%
COc1ccc(-c2nn(CCC#N)cc2C(=O)Nc2ccc(C(C)=O)cc2)cc1 |  | 0.868%
